# Source: PubChem BioAssay AID1159580 (chemical genetic matrix, 2015)
# Several values for one entry are separate records, joined by “and”; a condition that tells them apart may be missing. Equal values may be shown once. Among all 5,500 compounds or so, about 2,000 (36%) were called active. Inconclusive results (about 18%) are left out. The list shows a part of the results. A number with no mark means an inactive call. Cut-off read from the data, not from the text of the source: active = normalized growth mostly below about 0.91 (no sharp cut-off); inconclusive = no clear call, values can overlap the other calls; inactive = mostly above about 0.92.
# Assay: chemical genetic growth profiling, strain panel (AID 1159580);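 note: tested at 20 µM; growth read once vehicle control cultures reached saturation at 30 °C; 1 = growth at the plate median or of vehicle wells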
# Settings: growth OD
# [1] = S. cerevisiae deletion strains, locus YGR078C, strain PAC10, stronger effect = lower value
# [2] = S. cerevisiae deletion strains, locus YMR263W, strain SAP30, stronger effect = lower value
# [3] = S. cerevisiae deletion strains, locus YNL153C, strain GIM3, stronger effect = lower value
# [4] = S. cerevisiae deletion strains, locus YNL322C, strain KRE1, stronger effect = lower value
smiles,measurement,setting,value
NCCCC(N)(C(=O)O)C(F)F (stereo not drawn),normalized growth,"S. cerevisiae deletion strains, locus YAL040C, strain CLN3, stronger effect = lower value",0.996
same,normalized growth,"S. cerevisiae deletion strains, locus YCL061C, strain MRC1 (second series), stronger effect = lower value",1
same,normalized growth,"S. cerevisiae deletion strains, locus YDR363W, strain ESC2, stronger effect = lower value",0.981
same,normalized growth,"S. cerevisiae deletion strains, locus YER002W, strain NOP16, stronger effect = lower value",0.996
same,normalized growth,[1],1.01
same,normalized growth,[2],0.994
same,normalized growth,[3],1.02
same,normalized growth,"S. cerevisiae deletion strains, locus YNL175C, strain NOP13, stronger effect = lower value",1
same,normalized growth,"S. cerevisiae deletion strains, locus YNL197C, strain WHI3, stronger effect = lower value",0.983
same,normalized growth,"S. cerevisiae deletion strains, locus YNL224C, strain SQS1, stronger effect = lower value",1.01
same,normalized growth,[4],0.986
same,normalized growth,"S. cerevisiae deletion strains, locus YOR083W, strain WHI5 (second series), stronger effect = lower value",1.01
same,normalized growth,"S. cerevisiae deletion strains, locus YPL241C, strain CIN2, stronger effect = lower value",1
OCC(S)CS (stereo not drawn),normalized growth,"S. cerevisiae deletion strains, locus YAL013W, strain DEP1, stronger effect = lower value",0.987
same,normalized growth,"S. cerevisiae deletion strains, locus YBR021W, strain FUR4, stronger effect = lower value",0.999
same,normalized growth,"S. cerevisiae deletion strains, locus YBR229C, strain ROT2, stronger effect = lower value",0.96
same,normalized growth,"S. cerevisiae deletion strains, locus YCL029C, strain bik1, stronger effect = lower value",0.983
same,normalized growth,"S. cerevisiae deletion strains, locus YDL035C, strain GPR1, stronger effect = lower value",0.979
same,normalized growth,"S. cerevisiae deletion strains, locus YDL074C, strain BRE1, stronger effect = lower value",0.963
same,normalized growth,"S. cerevisiae deletion strains, locus YDL101C, strain DUN1, stronger effect = lower value",0.985
same,normalized growth,"S. cerevisiae deletion strains, locus YDL134C, strain PPH21, stronger effect = lower value",0.976
same,normalized growth,"S. cerevisiae deletion strains, locus YDL185W, strain tfp1, stronger effect = lower value",0.935
same,normalized growth,"S. cerevisiae deletion strains, locus YDL192W, strain arf1, stronger effect = lower value",0.964
same,normalized growth,"S. cerevisiae deletion strains, locus YDR101C, strain arx1, stronger effect = lower value",0.978
same,normalized growth,"S. cerevisiae deletion strains, locus YDR150W, strain NUM1, stronger effect = lower value",0.981
same,normalized growth,"S. cerevisiae deletion strains, locus YDR162C, strain NBP2, stronger effect = lower value",0.966
same,normalized growth,"S. cerevisiae deletion strains, locus YDR318W, strain mcm21, stronger effect = lower value",1
same,normalized growth,"S. cerevisiae deletion strains, locus YDR388W, stronger effect = lower value",0.982
same,normalized growth,"S. cerevisiae deletion strains, locus YDR502C, strain sam2, stronger effect = lower value",0.974
same,normalized growth,"S. cerevisiae deletion strains, locus YER110C, stronger effect = lower value",0.983
same,normalized growth,"S. cerevisiae deletion strains, locus YER155C, strain BEM2, stronger effect = lower value",0.999
same,normalized growth,"S. cerevisiae deletion strains, locus YER167W, strain BCK2, stronger effect = lower value",1.02
same,normalized growth,"S. cerevisiae deletion strains, locus YGL078C, strain dbp3, stronger effect = lower value",0.992
same,normalized growth,"S. cerevisiae deletion strains, locus YGL086W, strain mad1, stronger effect = lower value",1.01
same,normalized growth,"S. cerevisiae deletion strains, locus YGL248W, strain PDE1, stronger effect = lower value",0.972
same,normalized growth,[1],0.972
same,normalized growth,"S. cerevisiae deletion strains, locus YGR135W, strain pre9, stronger effect = lower value",0.962
same,normalized growth,"S. cerevisiae deletion strains, locus YGR229C, strain SMI1, stronger effect = lower value",0.986
same,normalized growth,"S. cerevisiae deletion strains, locus YGR252W, strain gcn5, stronger effect = lower value",0.949
same,normalized growth,"S. cerevisiae deletion strains, locus YHR030C, strain SLT2, stronger effect = lower value",1.01 and 0.959
same,normalized growth,"S. cerevisiae deletion strains, locus YHR079C, strain IRE1 (second series), stronger effect = lower value",1.01
same,normalized growth,"S. cerevisiae deletion strains, locus YHR079C, strain IRE1, stronger effect = lower value",0.931
same,normalized growth,"S. cerevisiae deletion strains, locus YHR094C, strain hxt1, stronger effect = lower value",0.98
same,normalized growth,"S. cerevisiae deletion strains, locus YHR129C, strain ARP1, stronger effect = lower value",1
same,normalized growth,"S. cerevisiae deletion strains, locus YHR200W, strain rpn10, stronger effect = lower value",0.974
same,normalized growth,"S. cerevisiae deletion strains, locus YIL066C, strain RNR3, stronger effect = lower value",0.967
same,normalized growth,"S. cerevisiae deletion strains, locus YIL073C, strain SPO22, stronger effect = lower value",1.03
same,normalized growth,"S. cerevisiae deletion strains, locus YIL125W, strain kgd1, stronger effect = lower value",0.966
same,normalized growth,"S. cerevisiae deletion strains, locus YIR030C, strain dcg1, stronger effect = lower value",0.989
same,normalized growth,"S. cerevisiae deletion strains, locus YJL095W, strain BCK1, stronger effect = lower value",1.01 and 0.978
same,normalized growth,"S. cerevisiae deletion strains, locus YJL134W, strain LCB3, stronger effect = lower value",0.994
same,normalized growth,"S. cerevisiae deletion strains, locus YJL168C, strain set2, stronger effect = lower value",0.984
same,normalized growth,"S. cerevisiae deletion strains, locus YJL187C, strain SWE1 (second series), stronger effect = lower value",0.973
same,normalized growth,"S. cerevisiae deletion strains, locus YJR043C, strain POL32, stronger effect = lower value",1.3 [resistant] (active)
same,normalized growth,"S. cerevisiae deletion strains, locus YJR066W, strain TOR1, stronger effect = lower value",0.933
same,normalized growth,"S. cerevisiae deletion strains, locus YJR075W, strain HOC1, stronger effect = lower value",0.974
same,normalized growth,"S. cerevisiae deletion strains, locus YKL009W, strain mrt4, stronger effect = lower value",1
same,normalized growth,"S. cerevisiae deletion strains, locus YKL068W, stronger effect = lower value",0.984
same,normalized growth,"S. cerevisiae deletion strains, locus YKL085W, strain MDH1 (second series), stronger effect = lower value",1.04
same,normalized growth,"S. cerevisiae deletion strains, locus YKL085W, strain MDH1, stronger effect = lower value",1.04
same,normalized growth,"S. cerevisiae deletion strains, locus YKL190W, strain CNB1, stronger effect = lower value",0.985
same,normalized growth,"S. cerevisiae deletion strains, locus YKR001C, strain vps1, stronger effect = lower value",0.978
same,normalized growth,"S. cerevisiae deletion strains, locus YLR039C, strain RIC1, stronger effect = lower value",1
same,normalized growth,"S. cerevisiae deletion strains, locus YLR058C, strain SHM2, stronger effect = lower value",0.984
same,normalized growth,"S. cerevisiae deletion strains, locus YLR102C, strain apc9, stronger effect = lower value",0.979
same,normalized growth,"S. cerevisiae deletion strains, locus YLR113W, strain HOG1, stronger effect = lower value",1.02
same,normalized growth,"S. cerevisiae deletion strains, locus YLR262C, strain YPT6, stronger effect = lower value",0.996
same,normalized growth,"S. cerevisiae deletion strains, locus YLR268W, strain sec22, stronger effect = lower value",0.955
same,normalized growth,"S. cerevisiae deletion strains, locus YLR330W, strain CHS5, stronger effect = lower value",1.01
same,normalized growth,"S. cerevisiae deletion strains, locus YLR342W, strain FKS1 (second series), stronger effect = lower value",1.01
same,normalized growth,"S. cerevisiae deletion strains, locus YLR371W, strain rom2, stronger effect = lower value",0.986
same,normalized growth,"S. cerevisiae deletion strains, locus YLR418C, strain cdc73, stronger effect = lower value",0.941
same,normalized growth,"S. cerevisiae deletion strains, locus YML016C, strain PPZ1, stronger effect = lower value",1
same,normalized growth,"S. cerevisiae deletion strains, locus YML032C, strain rad52, stronger effect = lower value",0.973
same,normalized growth,"S. cerevisiae deletion strains, locus YML124C, strain tub3, stronger effect = lower value",0.989
same,normalized growth,"S. cerevisiae deletion strains, locus YMR078C, strain ctf18, stronger effect = lower value",0.995
same,normalized growth,"S. cerevisiae deletion strains, locus YMR223W, strain ubp8, stronger effect = lower value",0.999
same,normalized growth,[2],0.974
same,normalized growth,"S. cerevisiae deletion strains, locus YMR307W, strain GAS1, stronger effect = lower value",1.08
same,normalized growth,"S. cerevisiae deletion strains, locus YNL067W, strain RPL9B, stronger effect = lower value",0.964
same,normalized growth,"S. cerevisiae deletion strains, locus YNL128W, strain TEP1, stronger effect = lower value",0.974
same,normalized growth,[3],0.973
same,normalized growth,"S. cerevisiae deletion strains, locus YNL183C, strain NPR1, stronger effect = lower value",0.97
same,normalized growth,"S. cerevisiae deletion strains, locus YNL233W, strain BNI4, stronger effect = lower value",1
same,normalized growth,"S. cerevisiae deletion strains, locus YNL250W, strain rad50, stronger effect = lower value",0.973
same,normalized growth,"S. cerevisiae deletion strains, locus YNL271C, strain bni1, stronger effect = lower value",0.988
same,normalized growth,"S. cerevisiae deletion strains, locus YNL298W, strain CLA4, stronger effect = lower value",0.978
same,normalized growth,"S. cerevisiae deletion strains, locus YNL307C, strain MCK1, stronger effect = lower value",0.998
same,normalized growth,[4],0.978
same,normalized growth,"S. cerevisiae deletion strains, locus YNR052C, strain pop2, stronger effect = lower value",0.987
same,normalized growth,"S. cerevisiae deletion strains, locus YOL006C, strain TOP1, stronger effect = lower value",0.849
same,normalized growth,"S. cerevisiae deletion strains, locus YOL012C, strain htz1",0.787
same,normalized growth,"S. cerevisiae deletion strains, locus YOL147C, strain pex11, stronger effect = lower value",0.987
same,normalized growth,"S. cerevisiae deletion strains, locus YOR061W, strain CKA2, stronger effect = lower value",0.969
same,normalized growth,"S. cerevisiae deletion strains, locus YOR069W, strain VPS5, stronger effect = lower value",1.14 [resistant] (active)
same,normalized growth,"S. cerevisiae deletion strains, locus YOR136W, strain idh2, stronger effect = lower value",0.992
same,normalized growth,"S. cerevisiae deletion strains, locus YOR144C, strain elg1, stronger effect = lower value",0.976
same,normalized growth,"S. cerevisiae deletion strains, locus YOR184W, strain ser1, stronger effect = lower value",0.996
same,normalized growth,"S. cerevisiae deletion strains, locus YOR231W, strain MKK1, stronger effect = lower value",0.921
same,normalized growth,"S. cerevisiae deletion strains, locus YOR316C, strain cot1, stronger effect = lower value",0.979
same,normalized growth,"S. cerevisiae deletion strains, locus YPL055C, strain LGE1, stronger effect = lower value",0.955
same,normalized growth,"S. cerevisiae deletion strains, locus YPL256C, strain CLN2, stronger effect = lower value",1.01
same,normalized growth,"S. cerevisiae deletion strains, locus YPR119W, strain clb2, stronger effect = lower value",0.994
same,normalized growth,"S. cerevisiae deletion strains, locus YPR141C, strain kar3, stronger effect = lower value",0.967
same,normalized growth,"S. cerevisiae deletion strains, locus YPR163C, strain tif3, stronger effect = lower value",0.988
same,normalized growth,"S. cerevisiae deletion strains, locus YPR167C, strain met16, stronger effect = lower value",0.968
same,normalized growth,"S. cerevisiae deletion strains, strain wtn01, stronger effect = lower value",0.961
same,normalized growth,"S. cerevisiae strains, strain wild type, stronger effect = lower value",0.99
